Records with an inconclusive call do not appear. The source made the active and inactive calls. Calls come from the whole dose curve; as a rule, active = well fitted curve in the direction sought with a large enough effect; inconclusive = small, poorly fitted or top-dose-only effect, or another doubt; inactive = no such curve, though single readings can be large; an effect the other way counts as inactive or inconclusive.

The nature of assay [1]: Quantitative High-Throughput drug screen in 47 multiple myeloma cell lines against the NCATS MIPE library collection: PCM6_Riken cell viability assay (AID 1919870). Note: nearly all actives have a fitted effect of over 30% in size. Note: potency is the fitted concentration of half-maximal effect. An outline of the steps:
(§1)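 ATP-based CellTiter-Glo luminescence after 48 h drug exposure (37 °C, 5% CO2) of 500 myeloma cells per well. DMSO-only wells set 100% viability, media-only wells 0%; MIPE 4.0 library added by pin tool.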

Assay [2] in a line: Quantitative High-Throughput drug screen in 47 multiple myeloma cell lines against the NCATS MIPE library collection: RPMI8226_ATCC cell viability assay (AID 1919871). Note: nearly all actives have a fitted effect of over 30% in size. Note: potency is the fitted concentration of half-maximal effect. An outline of the steps: as §1
Assay [3] is described as follows: Quantitative High-Throughput drug screen in 47 multiple myeloma cell lines against the NCATS MIPE library collection: OPM2_DSMZ cell viability assay (AID 1919872). Note: nearly all actives have a fitted effect of over 30% in size. Note: potency is the fitted concentration of half-maximal effect. The procedure, abridged: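 Myeloma cells (500 per well) were exposed to MIPE 4.0 compounds by pin transfer and incubated 48 hours at 37C, 5% CO2. Viability was read as ATP by CellTiter-Glo luminescence, normalised to DMSO (100%) and media-only (0%) wells.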

Assay [4] can be described thus: Quantitative High-Throughput drug screen in 47 multiple myeloma cell lines against the NCATS MIPE library collection: KMS11_JCRBsus cell viability assay (AID 1919873). Note: nearly all actives have a fitted effect of over 50% in size. Note: potency is the fitted concentration of half-maximal effect. An outline of the steps: as §1
Assay [5] is described as follows: Quantitative High-Throughput drug screen in 47 multiple myeloma cell lines against the NCATS MIPE library collection: KMS28BM_JCRB cell viability assay (AID 1919874). Note: nearly all actives have a fitted effect of over 35% in size. Note: potency is the fitted concentration of half-maximal effect. The procedure, abridged: as §1
The target in assay [6] is Cytochrome P450 3A4 (Homo sapiens) (UniProt P08684). The assay is described as follows: qHTS for inhibitors of CYP3A4 against the NCATS DSHEA and TCM libraries (AID 1919971).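 Note: inhibition lowers luminescence from luciferin made by CYP3A4.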 The procedure, abridged:
(§2)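 Concentration-response screening with isoform-matched pro-luciferin substrates. The CYP reaction was initiated by NADPH regenerating solution and ran 30-45 min in darkness at room temperature.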
On the technique in general: Quantitative high-throughput screening tests each substance at several concentrations.

Assay [7] deals with Cytochrome P450 2D6 (Homo sapiens) (UniProt P10635). The assay is described as follows: qHTS for inhibitors of CYP2D6 against the NCATS DSHEA and TCM libraries (AID 1919972). The procedure, abridged:
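CYP2D6 enzyme with pro-luciferin substrate in manufacturer buffer (typically 100 mM KPO4), preincubated 15 min RT with substances (most at 19.5 nM upward); NADPH regeneration system (1x) started 30–45 min RT reaction; P450-Glo luminescence read after 30 min; quinidine as intraplate control.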

In assay [8] the target is Cytochrome P450 2C9 (Homo sapiens) (UniProt P11712). In words: qHTS for inhibitors of CYP2C9 against the NCATS DSHEA and TCM libraries (AID 1919973).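 Note: luminogenic pro-luciferin CYP2C9 substrate turned into luciferin with NADPH regeneration; series mostly up to about 34 µM.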 The procedure, abridged:
as §2

Assay [9] has as its target Cytochrome P450 2C19 (Homo sapiens) (UniProt P33261). The assay is described as follows: qHTS for inhibitors of CYP2C19 against the NCATS DSHEA and TCM libraries (AID 1919974).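 Note: luminescence from luciferin released by CYP2C19 oxidation of a pro-luciferin substrate; potency is the fitted concentration of half-maximal effect.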 As to conditions: CYP2C19 enzyme inhibition, luminescence qHTS. An outline of the steps: as §2
Assay [10] can be described thus: KB-3-1 P-gp reporter qHTS against the NCATS DSHEA and TCM libraries (AID 1919975). An outline of the steps: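 CellTiter-Glo luminescence viability readout; KB-3-1 parental cells, 500/well, attached ~4 h, then compound for ~72 h, 37C, 5% CO2. Bortezomib intraplate control.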

Sequence of Cytochrome P450 2C9 (Homo sapiens) (P11712 whole entry, looked up): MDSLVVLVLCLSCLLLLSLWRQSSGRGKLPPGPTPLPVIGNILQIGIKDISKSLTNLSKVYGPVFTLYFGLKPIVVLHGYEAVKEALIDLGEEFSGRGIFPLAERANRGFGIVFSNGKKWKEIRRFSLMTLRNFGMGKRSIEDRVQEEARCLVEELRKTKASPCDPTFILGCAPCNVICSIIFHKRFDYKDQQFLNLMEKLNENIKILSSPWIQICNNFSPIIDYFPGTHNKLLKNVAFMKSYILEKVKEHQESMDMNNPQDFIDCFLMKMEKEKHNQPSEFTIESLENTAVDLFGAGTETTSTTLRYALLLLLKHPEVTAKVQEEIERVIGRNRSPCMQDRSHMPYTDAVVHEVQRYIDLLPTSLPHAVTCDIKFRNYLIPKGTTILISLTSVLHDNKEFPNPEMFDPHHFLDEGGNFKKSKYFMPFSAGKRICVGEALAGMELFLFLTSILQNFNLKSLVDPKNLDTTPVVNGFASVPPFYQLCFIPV
Sequence of Cytochrome P450 3A4 (Homo sapiens) (P08684 whole entry, looked up, canonical isoform): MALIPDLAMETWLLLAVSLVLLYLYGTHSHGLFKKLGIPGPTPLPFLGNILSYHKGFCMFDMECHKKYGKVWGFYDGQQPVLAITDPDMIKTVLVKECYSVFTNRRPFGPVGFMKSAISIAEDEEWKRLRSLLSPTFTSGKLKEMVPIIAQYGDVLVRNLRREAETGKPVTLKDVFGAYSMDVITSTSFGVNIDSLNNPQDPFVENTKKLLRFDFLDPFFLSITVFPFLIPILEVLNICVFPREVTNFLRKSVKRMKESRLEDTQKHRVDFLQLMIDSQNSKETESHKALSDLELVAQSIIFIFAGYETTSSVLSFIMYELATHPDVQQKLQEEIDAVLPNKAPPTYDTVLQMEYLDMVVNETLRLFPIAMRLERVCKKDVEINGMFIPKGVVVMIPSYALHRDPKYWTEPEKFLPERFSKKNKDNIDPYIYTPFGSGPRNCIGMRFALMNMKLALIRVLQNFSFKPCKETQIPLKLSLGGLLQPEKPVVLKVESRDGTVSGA
Sequence of Cytochrome P450 2D6 (Homo sapiens) (P10635 whole entry, looked up): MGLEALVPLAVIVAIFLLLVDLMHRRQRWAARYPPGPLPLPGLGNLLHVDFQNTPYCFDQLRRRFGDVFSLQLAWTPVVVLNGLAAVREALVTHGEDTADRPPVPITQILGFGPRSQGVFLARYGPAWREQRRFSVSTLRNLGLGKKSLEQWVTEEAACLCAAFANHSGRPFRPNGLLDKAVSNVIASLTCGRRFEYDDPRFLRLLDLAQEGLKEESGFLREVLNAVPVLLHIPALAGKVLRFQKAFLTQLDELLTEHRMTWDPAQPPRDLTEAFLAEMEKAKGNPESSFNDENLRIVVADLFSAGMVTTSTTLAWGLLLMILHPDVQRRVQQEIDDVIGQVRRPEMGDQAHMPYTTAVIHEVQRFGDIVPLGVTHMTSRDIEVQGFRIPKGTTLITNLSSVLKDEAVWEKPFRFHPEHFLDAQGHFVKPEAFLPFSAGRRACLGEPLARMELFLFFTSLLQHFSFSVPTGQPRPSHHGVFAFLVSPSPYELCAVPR
Sequence of Cytochrome P450 2C19 (Homo sapiens) (P33261 whole entry, looked up): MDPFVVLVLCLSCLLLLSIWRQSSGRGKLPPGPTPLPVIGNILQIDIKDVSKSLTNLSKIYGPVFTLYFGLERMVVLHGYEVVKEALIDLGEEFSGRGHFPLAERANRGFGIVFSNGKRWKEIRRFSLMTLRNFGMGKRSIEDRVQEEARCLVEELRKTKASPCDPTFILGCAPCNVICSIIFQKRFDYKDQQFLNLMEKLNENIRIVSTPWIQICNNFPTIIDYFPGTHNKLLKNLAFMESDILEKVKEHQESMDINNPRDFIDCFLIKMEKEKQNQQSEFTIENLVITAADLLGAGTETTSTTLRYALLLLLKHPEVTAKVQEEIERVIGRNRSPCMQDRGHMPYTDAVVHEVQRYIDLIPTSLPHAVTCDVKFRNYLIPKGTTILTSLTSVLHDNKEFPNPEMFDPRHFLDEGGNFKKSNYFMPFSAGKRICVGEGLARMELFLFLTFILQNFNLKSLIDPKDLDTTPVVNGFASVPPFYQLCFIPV

With `Cc1nc(N)sc1-c1ccnc(Nc2ccc(N3CCOCC3)cc2)n1`, the Potency is 6.62 µM (active) in assay [1]; 11.8 µM (active) in assay [2]; 11.8 µM (active) in assay [3]; 7.43 µM (active) in assay [4]; 16.6 µM (active) in [5].

Regarding `COc1ccc(-c2cc(=O)c3c(O)cc(O)cc3o2)cc1O`, the values for the Potency in assay [1] and in assay [4] were 3.32 µM (active) and 26.4 µM (active), respectively. Besides, the Potency entry in assay [2], in [3] and in assay [5] was “inactive” throughout.

Take `CON=C(C(=O)N[C@@H]1C(=O)N2C(C(=O)OCOC(=O)C(C)(C)C)=C(C=Cc3scnc3C)CS[C@H]12)c1csc(N)n1`: the Potency in [1] is 20.9 µM (active). The Potency result in [2], in assay [3], in assay [4] and in assay [5] was “inactive” throughout.

`COc1ccc(-c2coc3cc(O)ccc3c2=O)cc1`: the Potency entry in assay [1], in [2] and in [3] was “inactive” each time. Besides, the Potency was 18.7 µM (active) in assay [4] and 14.1 µM (active) in assay [9]. Also, the compound was classed as inactive in assay [6], in assay [7], in [8] and in assay [10].

For `CCCCCN(C)CCC(O)(P(=O)(O)O)P(=O)(O)O`, the Potency entry in [1], in assay [2], in [3], in [4] and in [5] was “inactive” throughout.

With `C=C1C(=O)[C@@]23C(CC[C@@H]1[C@H]2O)[C@@]12CO[C@]3(O)[C@@H](O)[C@@H]1C(C)(C)CC[C@@H]2O` (stereo partly specified), the Potency was 1.66 µM (active) in [1], 11.8 µM (active) in assay [2], 7.43 µM (active) in assay [3] and 2.35 µM (active) in [5].

On to `CC(C)OC(=O)CCCC=CC[C@@H]1[C@H](C=C[C@@H](O)COc2cccc(C(F)(F)F)c2)[C@H](O)C[C@@H]1O`, for which the Potency in assay [1] is 20.9 µM (active); in assay [2] it was 10.5 µM (active); in assay [3], 23.5 µM (active); in assay [4], 16.6 µM (active); in assay [5], 18.7 µM (active).

In the case of `CN(C[C@@H]1COCCO1)S(=O)(=O)Nc1ccc2ccc3ncc(-c4cnn(C)c4)cc3c(=O)c2c1`, the Potency in assay [1] was 1.05 µM (active); in assay [2], 16.6 µM (active); in assay [4], 4.18 µM (active).

(Values after PubChem BioAssay (NCATS).)
